Some test systems named below: DU-145 prostate; K-562 leukemia; MALME-3M melanoma; MDA-MB-231 breast; RXF 393 renal; SF-268 CNS; SF-295 CNS; SF-539 CNS; UACC-257 melanoma; M14 melanoma.
Assay in all cases: NCI-60 one-dose screen, 48 h (100 = growth as untreated, 0 = no growth, -100 = all killed)
What all share (details): 10 µM unless noted

Several values for one entry are separate records, joined by “and”; a condition that tells them apart may be missing. Equal entries are not always repeated. The panel holds about 83,000 compounds, 20% with a hit somewhere; the sample as a whole holds those more often.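 The test compound was applied at a single concentration to cells in 96-well plates for 48 hours, and percent growth was recorded.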 Values without a mark were called inactive. Activity calls are given as the source filed them. How the source made its calls: active means growth percent below 10; inactive means the rest.

For `CN(Cc1ccccc1)c1nc(Cl)c(C2CC(c3ccc(F)cc3)=NN2C=O)s1` (stereo not drawn), the growth in the experiment on DU-145 prostate is 104%; in the experiment on K-562 leukemia, 77.9%; in the experiment on MALME-3M melanoma, 105%; in the experiment on MDA-MB-231 breast, 97%; in the experiment with RXF 393 renal it was 92.9%; with SF-268 CNS, 91.2%. The growth is 92.2% with SF-295 CNS, 107% in the experiment with SF-539 CNS, 103% in the experiment with UACC-257 melanoma and 92.8% with M14 melanoma.

Consider `CC(=O)N1N=C(c2ccc(Nc3nc(Nc4ccc(F)cc4)nc(Nc4ccc(F)cc4)n3)cc2)CC1c1ccccc1` (stereo not drawn), for which the growth in the experiment with DU-145 prostate is 116%; with K-562 leukemia, 80.1%; in the experiment with MALME-3M melanoma, 76.2%; in the experiment with MDA-MB-231 breast, 80.1%; in the experiment with RXF 393 renal, 60.6%; with SF-268 CNS, 86.1%. In addition, the growth in the experiment on SF-295 CNS is 132%; with SF-539 CNS it was 110%; in the experiment on UACC-257 melanoma, 108%; with M14 melanoma it was 85%.

For `O=C(Nc1ccc(F)cc1)c1cc2cc(Nc3nc(-c4ccccc4)nc4ccccc34)ccc2oc1=O`, the growth in the experiment with DU-145 prostate was 108%; with K-562 leukemia, 102%; in the experiment with MALME-3M melanoma, 103%; in the experiment on MDA-MB-231 breast it was 90.6%; with RXF 393 renal, 115%; in the experiment with SF-268 CNS, 97.3%. The growth with SF-295 CNS was 108%; in the experiment with SF-539 CNS, 108%; with UACC-257 melanoma, 96.6%; with M14 melanoma it was 102%.

For the compound `COc1ccc2c(c1)c(-c1nc(-c3c[nH]c4c(Cl)nccc34)cs1)cn2C`, the growth is 90% in the experiment on DU-145 prostate; 90.8% in the experiment on K-562 leukemia; 117% with MALME-3M melanoma; 52.2% in the experiment with MDA-MB-231 breast; 83.2% in the experiment on RXF 393 renal; 111% in the experiment on SF-268 CNS. For the same compound, the growth in the experiment with SF-295 CNS is 97.2%; in the experiment with SF-539 CNS, 89.7%; in the experiment with UACC-257 melanoma, 100%; with M14 melanoma, 90.8%.

Take `CC1=CC=C(NC(=O)/C=C/c2ccccc2)CC1Nc1nccc(-c2cccnc2)n1` (stereo not drawn): the growth in the experiment on DU-145 prostate is 30.9%; with K-562 leukemia, 10.2%; in the experiment with MALME-3M melanoma, 45.2%; in the experiment on MDA-MB-231 breast, 51.5%; in the experiment on RXF 393 renal, 0.475% (active); with SF-268 CNS, 54%. In addition, the growth with SF-295 CNS was 44.1%; in the experiment with SF-539 CNS, 14%; in the experiment on UACC-257 melanoma, 8.14% (active); with M14 melanoma, 23.7%.

Consider `COc1ccc(/C=N/C2=C(C#N)C(c3ccccc3)c3c(ccc4ccccc34)O2)cc1` (stereo not drawn), for which the growth in the experiment on DU-145 prostate was 24.6%; in the experiment on K-562 leukemia, 8.18% (active); in the experiment on MALME-3M melanoma it was 47.5%; with MDA-MB-231 breast, 33.4%; in the experiment with RXF 393 renal, -8.72% (active); in the experiment with SF-268 CNS, 50.7%. For the same compound, the growth with SF-295 CNS was 10.9%; in the experiment with SF-539 CNS, 6.89% (active); with UACC-257 melanoma, 61.8%; in the experiment with M14 melanoma it was 11.8%.

Take `COC(=O)/C=C1/SC(N2N=C(c3cccs3)CC2c2ccc(F)cc2)=NC1=O` (stereo not drawn): the growth in the experiment with DU-145 prostate was 31%; with K-562 leukemia, 5.16% (active); in the experiment with MALME-3M melanoma, 79.7%; in the experiment on MDA-MB-231 breast, 35%; in the experiment on RXF 393 renal, 48.7%; in the experiment with SF-268 CNS, 32.4%. The growth with SF-295 CNS is 91.4%; with SF-539 CNS, 91.6%; in the experiment with UACC-257 melanoma it was 84.4%; in the experiment with M14 melanoma it was 50.8%.

On to `Cn1ccnc1CN1CCSC(C(=O)Nc2ccccc2)C1` (stereo not drawn), for which the growth with DU-145 prostate is 100%; with K-562 leukemia, 92.1%; in the experiment on MALME-3M melanoma, 96.6%; in the experiment with MDA-MB-231 breast, 104%; in the experiment with RXF 393 renal, 94.2%; in the experiment with SF-268 CNS it was 95.1%. For the same compound, the growth is 92.9% in the experiment on SF-295 CNS, 96% in the experiment with SF-539 CNS, 79.6% with UACC-257 melanoma and 98.1% in the experiment on M14 melanoma.

In the case of `Cc1ccc(NC(=O)c2sc3nc(C)c(C(=O)c4ccccc4)cc3c2N)cc1`, the growth in the experiment with DU-145 prostate was 95.4%; in the experiment on K-562 leukemia it was 55.7%; in the experiment on MALME-3M melanoma, 87.6%; in the experiment with MDA-MB-231 breast it was 92%; in the experiment on RXF 393 renal, 98.8%; in the experiment with SF-268 CNS it was 91.1%. The growth with SF-295 CNS is 73.1%; in the experiment with SF-539 CNS it was 94.8%; in the experiment with UACC-257 melanoma, 94.9%; with M14 melanoma it was 82.7%.

As to `CC(C)(C)CC(N)=O`, the growth in the experiment on DU-145 prostate was 111%; in the experiment with K-562 leukemia, 116%; in the experiment on MALME-3M melanoma, 102%; with RXF 393 renal, 103%; in the experiment with SF-268 CNS, 105%; in the experiment with SF-295 CNS it was 92.5%. Besides, the values for the growth with SF-539 CNS, with UACC-257 melanoma and in the experiment with M14 melanoma were 95.3%, 95% and 92%, respectively.

`O=C1CCCCN1CCCCC#Cc1cccc(C#Cc2cccnc2)c1`: the growth is 109% with DU-145 prostate; 26.9% in the experiment with K-562 leukemia; 249% in the experiment with MALME-3M melanoma; 65.3% in the experiment on MDA-MB-231 breast; 83.2% in the experiment on SF-268 CNS; 79.9% with SF-295 CNS. Also, the figures for the growth in the experiment on SF-539 CNS, with UACC-257 melanoma and in the experiment with M14 melanoma were 91.8%, 84.4% and 105%, respectively.

Consider `CCCO/N=C/c1ccccn1`, for which the growth in the experiment with DU-145 prostate was 102% and 111%; with K-562 leukemia, 99.5% and 103%; in the experiment with MALME-3M melanoma, 110% and 105%; in the experiment on MDA-MB-231 breast, 103% and 111%; in the experiment with RXF 393 renal, 112% and 122%; with SF-268 CNS, 96.4% and 104%. Besides, the growth in the experiment with SF-295 CNS was 131% and 95.3%; with SF-539 CNS, 110% and 95%; in the experiment with UACC-257 melanoma, 102% and 96.8%; with M14 melanoma it was 105% and 103%.

Turning to `Cc1c(CC(=O)OCCO)cc(-c2ccc(Cl)cc2)n1-c1ccccc1`, the growth with DU-145 prostate is 102%; in the experiment on K-562 leukemia it was 70.5%; in the experiment on MALME-3M melanoma it was 103%; in the experiment with MDA-MB-231 breast, 95.4%; with RXF 393 renal, 107%; with SF-268 CNS, 94.5%. For the same compound, the growth in the experiment with SF-295 CNS was 96.6%; with SF-539 CNS it was 101%; in the experiment on UACC-257 melanoma, 98.9%; in the experiment on M14 melanoma it was 109%.

(Values after PubChem BioAssay (NCI).)
